FAS TE block: FAS thioesterase domain inhibitors, primary screen, biochemical, fluorescence intensity, uHTS. Fatty acid synthase (Homo sapiens), P49327. recombinant FAS-TE, OMFH fluorogenic substrate, fluorescence endpoint. inhibition, % at 15 µM. 0.67% of 360,000 active. AID 602261, 2012;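 active = compounds whose normalised, plate-corrected inhibition of enzyme fluorescence in the single-dose primary screen is 50% or more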;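 note: 0% = DMSO with enzyme and 100% = substrate without enzyme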
Target sequence (P49327 whole entry, looked up, the tested form may be a part): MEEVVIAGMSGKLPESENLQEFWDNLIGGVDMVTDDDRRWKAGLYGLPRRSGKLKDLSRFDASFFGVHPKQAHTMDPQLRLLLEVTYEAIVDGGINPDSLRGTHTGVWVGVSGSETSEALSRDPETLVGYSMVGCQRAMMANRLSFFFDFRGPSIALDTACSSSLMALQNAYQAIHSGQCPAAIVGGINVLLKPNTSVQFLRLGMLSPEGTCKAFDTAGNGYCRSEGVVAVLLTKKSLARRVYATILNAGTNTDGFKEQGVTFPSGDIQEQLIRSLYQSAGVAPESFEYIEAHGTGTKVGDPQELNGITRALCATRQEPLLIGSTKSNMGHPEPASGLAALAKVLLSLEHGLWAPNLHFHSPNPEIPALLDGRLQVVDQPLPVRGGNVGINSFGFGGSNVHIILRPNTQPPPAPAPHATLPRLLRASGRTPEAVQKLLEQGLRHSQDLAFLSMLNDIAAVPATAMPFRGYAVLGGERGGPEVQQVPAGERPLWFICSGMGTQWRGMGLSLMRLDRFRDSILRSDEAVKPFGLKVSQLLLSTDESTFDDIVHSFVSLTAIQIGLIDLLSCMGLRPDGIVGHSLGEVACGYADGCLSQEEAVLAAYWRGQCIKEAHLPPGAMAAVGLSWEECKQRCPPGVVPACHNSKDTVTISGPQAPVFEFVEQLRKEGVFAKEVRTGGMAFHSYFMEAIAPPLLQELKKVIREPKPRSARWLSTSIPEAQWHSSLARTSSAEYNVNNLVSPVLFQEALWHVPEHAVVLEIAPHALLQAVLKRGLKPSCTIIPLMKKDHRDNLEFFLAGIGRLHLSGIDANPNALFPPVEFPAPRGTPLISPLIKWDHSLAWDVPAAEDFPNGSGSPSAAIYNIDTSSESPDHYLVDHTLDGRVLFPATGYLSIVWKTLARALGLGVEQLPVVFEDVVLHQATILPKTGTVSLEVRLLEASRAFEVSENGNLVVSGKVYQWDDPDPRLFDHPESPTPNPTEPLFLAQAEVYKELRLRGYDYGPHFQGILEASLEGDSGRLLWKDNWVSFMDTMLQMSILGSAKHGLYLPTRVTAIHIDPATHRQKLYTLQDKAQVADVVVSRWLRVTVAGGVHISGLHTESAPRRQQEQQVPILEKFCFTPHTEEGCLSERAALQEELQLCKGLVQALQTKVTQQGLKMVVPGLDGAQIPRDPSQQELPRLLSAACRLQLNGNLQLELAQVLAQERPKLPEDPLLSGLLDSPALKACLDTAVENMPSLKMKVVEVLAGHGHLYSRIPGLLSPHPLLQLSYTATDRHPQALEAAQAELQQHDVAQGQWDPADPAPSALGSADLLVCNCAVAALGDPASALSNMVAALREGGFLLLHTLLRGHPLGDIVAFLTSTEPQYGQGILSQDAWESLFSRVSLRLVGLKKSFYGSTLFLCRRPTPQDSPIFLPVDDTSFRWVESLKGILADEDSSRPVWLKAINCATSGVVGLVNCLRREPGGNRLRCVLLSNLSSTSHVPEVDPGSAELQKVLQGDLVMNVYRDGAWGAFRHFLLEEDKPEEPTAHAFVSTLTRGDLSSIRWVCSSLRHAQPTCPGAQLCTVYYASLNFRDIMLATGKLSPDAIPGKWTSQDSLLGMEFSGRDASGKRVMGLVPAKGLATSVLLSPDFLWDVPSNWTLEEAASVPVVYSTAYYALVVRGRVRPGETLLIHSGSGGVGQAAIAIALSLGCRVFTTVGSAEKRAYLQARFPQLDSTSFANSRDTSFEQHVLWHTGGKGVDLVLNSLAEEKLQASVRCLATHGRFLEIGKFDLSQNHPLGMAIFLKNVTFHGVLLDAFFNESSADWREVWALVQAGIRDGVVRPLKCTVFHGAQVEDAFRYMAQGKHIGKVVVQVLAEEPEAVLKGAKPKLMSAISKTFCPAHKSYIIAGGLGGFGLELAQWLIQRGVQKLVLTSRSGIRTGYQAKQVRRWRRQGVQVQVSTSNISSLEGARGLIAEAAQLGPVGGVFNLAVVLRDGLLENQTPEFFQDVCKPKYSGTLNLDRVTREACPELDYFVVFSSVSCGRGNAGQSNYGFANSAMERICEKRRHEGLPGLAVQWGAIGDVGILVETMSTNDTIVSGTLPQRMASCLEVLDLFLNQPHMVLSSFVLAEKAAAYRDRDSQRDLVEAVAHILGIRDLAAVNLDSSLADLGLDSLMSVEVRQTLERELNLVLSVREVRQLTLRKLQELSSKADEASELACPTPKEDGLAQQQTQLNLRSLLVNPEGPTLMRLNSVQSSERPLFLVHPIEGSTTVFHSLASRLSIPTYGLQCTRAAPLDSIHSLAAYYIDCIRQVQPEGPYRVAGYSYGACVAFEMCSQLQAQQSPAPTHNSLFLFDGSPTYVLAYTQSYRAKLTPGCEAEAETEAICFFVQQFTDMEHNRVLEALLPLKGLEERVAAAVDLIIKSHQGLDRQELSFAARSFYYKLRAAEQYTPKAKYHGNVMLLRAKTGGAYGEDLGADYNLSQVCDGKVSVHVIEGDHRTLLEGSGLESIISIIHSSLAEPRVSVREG
MPTP inh: mitochondrial permeability transition pore inhibitors, primary screen, biochemical, isolated mouse mitochondria, absorbance; Ca2+ swelling absorbance, 30 min; inhibition, % at 10 µM; 1.4% of 360,000 active; AID 602449, 2012;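 active = inhibition of 50% or more, scaled per plate between neutral and stimulator controls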;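 note: 0% = DMSO wells given calcium and 100% = 1 mM EGTA wells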
rCAG binder: binders of r(CAG) RNA repeats, primary screen, biochemical, fluorescence; r(CAG) RNA repeat, TO-PRO-1 dye displacement fluorescence; inhibition, % at 3 µM; AID 651821, 2012; 1.3% of 370,000 active;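 active = inhibition above the plate cutoff, the mean of all test compounds on that plate plus 3 SD, cut at about 35% in these data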;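 note: 0% = DMSO alone and 100% = 100 µM mitoxantrone as full dye displacement; higher means more dye released from RNA so lower well fluorescence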
Myeloid diff 2: induction of myeloid progenitor differentiation, primary screen, cell-based, flow cytometry, MLPCN library; 1% of 360,000 active; calls only at 10 µM; ER-HoxA9 myeloid progenitors, lysozyme-GFP differentiation;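 active = normalized GFP-positive differentiation at or above the plate's own cutoff, the solvent-only control mean plus 3 SD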;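 note: cells exposed to compound for four days before flow analysis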
GRIN3A LBD mod: binders of NR3A ligand-binding domain, primary screen, biophysical, differential scanning fluorimetry, uHTS; 2.5% of 340,000 active; Tm shift relative to glycine control, % at 25 µM; NR3A LBD differential scanning fluorimetry, Tm shift; 0% = protein alone, 100% = glycine-bound protein;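 active = melting temperature shift of at least 10% of the positive control shift, at one fixed dose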
rCAG bind conf: small molecules binding CAG repeat RNA – biochemical, fluorescence, confirmation | 70% of 4,300 active | shares compounds with rCAG binder | r(CAG) RNA repeat, TO-PRO-1 dye displacement fluorescence | inhibition, % at 3 µM;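 active = inhibition above a per-plate cutoff, the mean inhibition of sample wells plus 3 SD, cut at about 35% in these data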;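 note: loss of TO-PRO-1 fluorescence as compound displaces dye from 1x1 AA loop RNA; 0% = DMSO only wells and 100% = 100 µM mitoxantrone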
dCAG dye counter: displacement of TO-PRO-1 from CAG DNA duplex, counter-screen for rCAG RNA repeat binder project, biochemical, fluorescence, TO-PRO-1 dye, d(CAG) DNA oligo. d(CAG) DNA oligo TO-PRO-1 dye displacement. shares compounds with rCAG binder. AID 652068, 2013. 94% of 4,300 active. inhibition, % at 3 µM;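 active = inhibition above its plate's cutoff, the mean test-well inhibition plus 3 SD, cut at about 4.8% in these data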;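 note: 0% = DNA dye mix with DMSO and 100% = 100 µM mitoxantrone; hits displace the dye from DNA and so lower well fluorescence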
* marks the source's active call; other numbers are inactive results; i = inactive; ? = inconclusive; . = no result shown; + = active, no number. This is a sample that favours compounds with a hit; in the whole collection about 5.7% have one here.

SMILES	FAS TE block	MPTP inh	rCAG binder	Myeloid diff 2	GRIN3A LBD mod	rCAG bind conf	dCAG dye counter
COc1cc(S(=O)(=O)N2CCOCC2)ccc1NC(=O)COC(=O)CC12CC3CC(CC(C3)C1)C2	33.2	12.9	15.2	i	-6.1	.	.
CCN(C(=O)COC(=O)/C=C/c1ccc(OC(F)F)c(OC)c1)C1CCS(=O)(=O)C1 (configuration not stated)	-2.9	-2.5	-0.8	i	0.5	.	.
CCCc1cc(=O)[nH]c(SCC(=O)Nc2cc(S(=O)(=O)N(CC)c3ccccc3)ccc2Cl)n1	-1.2	5.7	59.7*	i	-5.7	56.1*	19.9*
O=C(Nc1c(-c2ccccc2)nc2ncccn12)c1ccccc1	.	.	5.9	.	.	.	.
CC(C)C[C@@H](C(=O)N[C@@H](C(=O)O)c1ccccc1)N1C(=O)N2CCc3c([nH]c4ccccc34)[C@@]2(C)C1=O	-0.4	-0.4	42.6*	i	-0.5	43.5*	11.9*
Cc1ccc(CNCCCn2cnc3c(OCc4ccccc4)ncnc32)o1	-9.9	-0.7	1.9	i	-0.5	.	.
CC1(C(=O)NS(=O)(=O)Cc2ccccc2)CCN1C(=O)C1(c2ccc(Cl)cc2)CCC1 (configuration not stated)	-4.8	0.4	40.9*	i	.	29.9	6.7*
O=C(O)c1ccc(Cl)c(S(=O)(=O)Nc2ccccc2C(=O)Nc2ccc(Cl)cc2)c1	-1.8	-0.8	45.4*	.	29.4*	46.3*	17.1*
COc1ccc(C(=O)NNC(=O)C(=O)Nc2cccc3ccccc23)cc1	-3.9	5.8	5.5	i	1.0	.	.
Cc1ccccc1CN1CCCCC(NC(=O)c2ccccc2C)C1=O (configuration not stated)	.	.	-0.7	.	.	.	.
COc1ccc(C(=O)/C=C/c2ccsc2)cc1CSCC(=O)O	-3.2	-0.5	11.1	?	0.8	.	.
COc1ccc2ccccc2c1C1CC(=O)N2CN(Cc3ccco3)CSC2=C1C#N (configuration not stated)	-2.2	-0.3	49.2*	i	-6.7	26.4	14.0*
O=C(Nc1ccncc1)Nc1ccncc1	-6.4	2.9	1.7	i	-10.5	.	.
Cc1ccc(-c2nnc(SCC(=O)c3ccc(O)c(O)c3)n2-c2ccc(Cl)cc2)cc1	.	.	40.9*	.	.	42.6*	17.4*
O=C1COc2ccccc2C(c2nnnn2Cc2ccccc2)N1Cc1cccs1 (configuration not stated)	.	.	3.4	.	.	.	.
O=C(CCCN1C(=O)/C(=C/c2cccs2)SC1=S)Nc1ccc(C(=O)O)cc1	0.2	-2.2	42.2*	i	-3.0	38.7*	7.8*
NS(=O)(=O)c1ccc2nc(NC(=O)Nc3ccc(F)cc3)sc2c1	0.2	0.6	56.8*	?	23.2*	30.2	23.6*
CCOC(=O)[C@@]12CCC3=C1N(CCC3)C(=O)[C@H](CC(=O)NCCCN1CCCC1=O)C2	.	.	-0.5	.	.	.	.
Cc1ccc2nc(COC(=O)c3cccnc3Cl)cc(=O)n2c1	-2.4	-0.5	-0.1	i	.	.	.
Cc1ccc(N=C2NC(=O)/C(=C/C=C/c3ccco3)S2)cc1	21.2	2.7	58.6*	i	1.5	53.9*	26.4*
O=C(O)C1=C2C(=O)Nc3cccc(c32)C2(C1)C(=O)Nc1ccccc12 (configuration not stated)	-6.3	1.3	39.2*	i	.	58.8*	21.5*
COc1cc2oc(=O)c(Br)c(C)c2c(OC)c1OC	11.2	0.7	0.4	i	0.3	.	.
O=C(/C=C/c1ccc(O)c(O)c1)c1ccc(S(=O)(=O)N2CCCCCC2)cc1	-7.6	24.1	46.3*	i	22.5*	48.0*	26.0*
CC(C)CN1CCC(CN2C(=S)NC[C@@H]2Cc2ccccc2)CC1	.	.	4.1	.	.	.	.
CCNC(=O)N1C[C@H]2CON(C)[C@H]2C[C@H]1c1ccc(N2CCCCC2)cc1	.	.	-1.5	.	.	.	.
SMILES	FAS TE block	MPTP inh	rCAG binder	Myeloid diff 2	GRIN3A LBD mod	rCAG bind conf	dCAG dye counter
Cc1ccc(-n2c(SCC(=O)Nc3ccc4c(c3)OCCO4)nnc2-c2ccccn2)cc1	.	.	1.6	.	.	.	.
O=C(Nc1ccc(S(=O)(=O)Nc2cnc3ccccc3n2)cc1)c1ccc(Cl)c([N+](=O)[O-])c1	10.7	0.9	78.7*	i	24.3*	66.7*	30.0*
O=C(O)CCCc1ccc2ccc3cccc4ccc1c2c34	-2.3	0.3	46.6*	i	0.6	27.1	7.5*
Cc1ccc(S(=O)(=O)N2[C@@H](c3ccc(C(C)C)cc3)C(C(=O)O)=C[C@H]2C(C)(C)C)cc1	-1.7	2.1	69.0*	i	-0.5	58.9*	22.6*
COc1ccc(/C=C(\NC(=O)c2ccc(OC)cc2)C(=O)Nc2ccccc2C(=O)O)cc1	8.4	0.5	39.2*	i	0.3	21.6	3.5
COc1ccc(C=NNC(=O)c2ccccc2NS(=O)(=O)c2cccs2)cc1O	-5.6	-0.9	35.7*	i	1.0	36.7*	10.1*
COc1cccc(C(=O)COc2ccc3c(C)cc(=O)oc3c2)c1	21.1	-1.3	-3.5	i	0.0	.	.
Cc1cccc(NC(=S)NC(=O)/C=C/c2ccco2)c1	8.7	1.0	36.6*	?	-3.2	29.4	14.4*
Cc1cc(Cl)ccc1OC(C)C(=O)Nc1ccc(C(=O)Nc2ccccc2C(=O)O)cc1 (configuration not stated)	16.3	0.2	77.2*	i	14.6*	86.6*	61.8*
CC(C)c1ccc(NC(=O)CSc2nc3ccsc3c(=O)n2CCC(=O)O)cc1	5.9	1.3	35.9*	?	0.3	32.2	7.8*
COc1ccc(CCn2cnn3c(=O)c4ccccc4nc3c2=O)cc1OC	.	.	0.9	.	.	.	.
Cc1nc(NCCc2ccc(S(N)(=O)=O)cc2)c2c(C)c(C)sc2n1	-9.4	40.8	4.2	i	2.0	.	.
CCCCc1c(O)nc(SCC(=O)Nc2cccc3ccccc23)n(-c2ccccc2OC)c1=O	-7.0	-0.4	35.1*	i	-0.4	27.3	7.8*
O=C(/C(=C(\[O-])c1ccccc1)[n+]1ccc2ccccc2c1)c1ccc([N+](=O)[O-])cc1	13.5	-1.0	-1.5	i	-10.5	.	.
COC(=O)C[C@@H]1OC[C@H](Cc2ccccc2)N1S(=O)(=O)c1ccc(C)cc1	.	1.7	-0.5	i	.	.	.

Screens: PubChem, several laboratories
